TDP1 inh: TDP1 (human) enzyme inhibition | recombinant TDP1, AlphaScreen DNA substrate cleavage | Potency, µM (highest dose often 130 µM), usual class: inhibitors | 350,000 tested, 0.28% active; further: nearly all actives have a fitted effect of over 40% in size
Target sequence (Q9NUW8 whole entry, looked up): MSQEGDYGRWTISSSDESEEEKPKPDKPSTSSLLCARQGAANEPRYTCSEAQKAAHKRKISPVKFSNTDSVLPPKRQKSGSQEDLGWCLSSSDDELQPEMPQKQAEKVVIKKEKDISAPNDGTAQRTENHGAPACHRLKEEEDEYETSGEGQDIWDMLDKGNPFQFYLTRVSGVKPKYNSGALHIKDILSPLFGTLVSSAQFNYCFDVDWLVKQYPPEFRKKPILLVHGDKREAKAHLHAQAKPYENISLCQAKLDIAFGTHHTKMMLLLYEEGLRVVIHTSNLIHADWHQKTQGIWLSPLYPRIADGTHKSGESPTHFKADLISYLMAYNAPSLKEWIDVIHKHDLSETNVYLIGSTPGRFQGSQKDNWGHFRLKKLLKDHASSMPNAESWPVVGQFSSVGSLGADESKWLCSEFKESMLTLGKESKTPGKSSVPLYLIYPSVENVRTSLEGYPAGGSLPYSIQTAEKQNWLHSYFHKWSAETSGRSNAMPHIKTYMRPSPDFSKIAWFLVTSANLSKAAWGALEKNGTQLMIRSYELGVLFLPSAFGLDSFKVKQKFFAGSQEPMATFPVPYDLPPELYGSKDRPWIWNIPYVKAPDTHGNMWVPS
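Recombinant E. coli-expressed Tdp1 (1 nM) preincubated with compound 15 min at RT, then 5'-biotin/3'-phosphotyrosine-FITC DNA substrate (15 nM) added for 5 min. AlphaScreen beads (10 ug/ml) added, 10 min RT; tyrosine-FITC cleavage read as signal loss.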
RORg inh: ROR gamma (mouse) transcription inhibition. P51450. Drosophila S2 Gal4-RORgamma UAS-luciferase reporter, 20 h. Potency, µM (series often up to 53.6 µM), actives largely listed as inhibitors. 310,000 tested, 5.4% active. AID 2551; further: nearly all actives have a fitted effect of over 60% in size
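Drosophila Schneider cells stably carrying a metallothionein-driven Gal4 DBD–ROR gamma fusion and a UAS-Photinus luciferase reporter were exposed to compound for 1 hr, then induced with copper sulfate (700 uM final) for 20 hr at ambient temperature before luminescence reading.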
Gal4-VP16 FLuc: inhibits Gal4-VP16 luciferase reporter, ROR gamma counter-screen. Drosophila S2 Gal4-VP16 UAS-luciferase, luminescence, 20 h. Potency, µM (titrated, usually from 53.6 µM), hits mostly inhibitors. 310,000 tested, 3.5% active. AID 2546;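 further: Gal4-VP16 expression switched on by copper sulfate through the metallothionein promoter; nearly all actives have a fitted effect of over 50% in size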
TDP1 cell CPT: DT40-hTDP1 cell growth loss with CPT. 420,000 tested, 12% active. chicken DT40 Tdp1-/-;hTDP1 cells + 20 nM CPT, ATP luminescence, 48 h. AID 686979. Potency, µM (doses to about 46.2 µM), most hits filed as inhibitors; further: nearly all actives have a fitted effect of over 55% in size
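Chicken DT40 Tdp1-/- cells stably complemented with human TDP1 were seeded at 400 cells/well in medium containing 20 nM camptothecin, exposed to pin-transferred compounds, and grown at 37 °C for at least 48 hr. Viability was read as ATP luminescence.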
DT40 TDP1 no CPT: qHTS for Inhibitors of human tyrosyl-DNA phosphodiesterase 1 (TDP1): qHTS in cells in absence of CPT; DT40 Tdp1-/- hTDP1 cells, no CPT, ATP luminescence, 48 h; Potency, µM (doses to about 46.2 µM), actives largely listed as inhibitors; 420,000 tested, 15% active; further: nearly all actives have a fitted effect of over 55% in size
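Seeded 400 DT40-hTDP1 cells/well (vehicle DMSO, no 20 nM CPT); pinned compounds; ≥48 hr at 37 °C; CellTiter-Glo luminescence as viability measure.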
A number is an active result; . = inactive; ? = inconclusive; / = no result given; ! = not confirmed by another sample; [ ] = dose if it differs, or a comment. Rows were chosen to be rich in hits. Some 19% of all compounds tested hit in one or more screens of this group. The call rests on the fitted dose curve; in most records, active means well fitted curve in the direction sought with a large enough effect; inconclusive means small, poorly fitted or top-dose-only effect, or another doubt; inactive means no such curve, though single readings can be large; an effect the other way counts as inactive or inconclusive.

SMILES	TDP1 inh	RORg inh	Gal4-VP16 FLuc	TDP1 cell CPT	DT40 TDP1 no CPT
O=C(NC1CCCCC1)NC1CC2CCC(C1)N2C(=O)NCc1ccccc1 (stereo not given)	.	.	.	/	/
COc1ccc2c(c1)c1c(c(=O)n(-c3ccc(C)cc3)c(=O)n1CC(=O)c1ccc(Cl)cc1)n2C	.	/	/	.	?
CCOC(=O)C1=C(C)C(c2ccccc2)NC(=S)N1 (stereo not given)	.	7.08µM	?	.	.
COc1ccc(OC)c(NC(=O)CN(C)S(=O)(=O)c2ccc(Cl)cc2)c1	.	.	?	.	.
C=CCN1C(=O)C(Cc2ccc(F)cc2)S/C1=N/N=C/c1cccs1 (stereo not given)	.	.	.	.	29µM
O=C(C1CCC(=O)N1C1CCCCC1)N1CCN(c2ccc(F)cc2)CC1 (stereo not given)	.	.	.	.	.
CCCCCCn1c(CN2CCN(CCO)CC2)nc2c1c(=O)n(C)c(=O)n2C	.	.	.	.	.
O=C(NC(=S)NCCc1ccccc1)c1ccccc1	.	5.6µM	?	.	.
CC1=CC2=NC(=O)/C(=C/c3cccn3Cc3ccccc3)C(=N)N2O1	.	12.6µM	?	.	?
Fc1ccc(N2CCN(C3=Nc4cccc5cccc3c45)CC2)cc1	.	13µM	.	26µM	16µM
COc1ccccc1OCC(=O)Nc1cc(NC(=O)COc2ccccc2OC)cc(C(=O)O)c1	.	.	.	.	.
CC(C)NC(=O)NC(=O)CN1C(=O)NC(Cc2c[nH]c3ccccc23)C1=O (stereo not given)	.	.	.	.	.
O=C(c1ccccn1)N1N=C2/C(=C/c3ccccc3)CCCC2C1c1ccccc1 (stereo not given)	.	.	.	?	?
COc1ccccc1/C=C/C(=O)OCC(=O)N1CCN(S(=O)(=O)c2ccc(C)cc2C)CC1	.	/	/	?	?
CCc1cc(=O)oc2cc(OCC(=O)NCC3CCC(C(=O)O)CC3)ccc12 (stereo not given)	/	.	.	.	.
COc1ccc(-c2nc3ccccc3o2)cc1NC(=O)CSc1ccc(Cl)cc1	.	1.4µM	.	?	?
COc1ccccc1CN1C(=O)c2cccc3cccc(c23)C1=O	.	.	.	.	?
Cc1ccc2c(c1)N(CC(=O)NCc1cccc(Cl)c1)C(=O)c1cccnc1O2	.	/	/	?	?
CCCCn1c(N)c(N(CC(C)C)C(=O)C2=NN(c3cc(C)ccc3C)C(=O)CC2)c(=O)[nH]c1=O	.	/	/	.	?
CCc1cccc(C)c1NC(=O)CCCn1c(=O)c2cccn2c2cccnc21	.	.	.	23µM!	?
O=c1[nH]c(=S)[nH]c2c1[C@H](C1CC1)O[C@H](CCc1ccccc1)C2	/	/	/	?	13µM
O=C(CSc1ncnc2scc(-c3ccccc3)c12)N1CCN(c2ccccc2F)CC1	.	?	.	?	18.4µM
Cc1ccc(C(=O)n2c(-c3ccccc3)cnc2SCC(=O)Nc2ccccc2)cc1	.	.	.	.	?
CC(=O)N(Cc1ccccc1)c1c(N)nc(N)[nH]c1=O	/	/	/	.	.
N#Cc1c(Cl)nsc1NC(=O)c1ccccc1	.	8.9µM	4µM	13µM	8.2µM
SMILES	TDP1 inh	RORg inh	Gal4-VP16 FLuc	TDP1 cell CPT	DT40 TDP1 no CPT
Cc1cc(C)cc(NC(=O)COC(=O)C2CC3C=CC2C3)c1 (stereo not given)	/	/	/	.	.
O=C1C(=C2SCCCS2)CC/C1=C\c1ccc(F)cc1	.	4.5µM	3.5µM	?	?
Cc1ccc(NC(=O)CCc2c(C)nn(-c3ccc(N4CCOCC4)nn3)c2C)cc1F	.	.	.	?	?
Cn1c(NCCO)nc2c(c1=O)C1(CCCCC1)Cc1ccccc1-2	.	.	.	?	.
COc1ccc(-c2csc(C(O)c3ccccc3)n2)cn1 (stereo not given)	/	/	/	.	?
Cc1ccc(OCCCCn2cnc3ccccc32)cc1	.	.	.	16.4µM	20.6µM
OC(c1cccc(Cl)c1)c1nc(-c2cccc3cccnc23)cs1 (stereo not given)	/	/	/	?	.
COc1ccc(C2C3=C(Nc4ncnn42)c2ccccc2CC3)cc1OC (stereo not given)	.	.	.	/	/
NC(=O)C1CCN(C(=O)CCSCc2ccc(Cl)c(Cl)c2)CC1	/	.	.	.	.
Cc1c(Cl)cccc1-c1ccc(C(=O)Nc2ccc(F)cc2)o1	.[12.3 µM]	/	/	12µM	9.2µM
CC(C)(C)c1ccc(-n2ncc3c2CCCC3NC(=O)CCn2cncn2)cc1 (stereo not given)	.	?	?	?	?
CCc1ccc(OCC(=O)NC(NC(=S)Nc2ccccc2)C(Cl)(Cl)Cl)cc1 (stereo not given)	.	?	13µM	?	?
CC(=O)c1cccc(-c2ccnc3c2CC(C(=O)Nc2ccc(Cl)cc2)O3)c1 (stereo not given)	/	/	/	?	21µM
Cc1ccc(-n2nc(C)c3c(C)c(CCC(=O)NCc4ccco4)c(C)nc32)cc1	.	.	.	23µM	?
CN(C)CCCN(C(=O)c1ccc(S(=O)(=O)N(C)C2CCCCC2)cc1)c1nc2ccc(F)cc2s1	.	?	?	16µM	?
CC(C)NC(=O)N(C)C[C@@H]1OCCCC[C@@H](C)Oc2ccc(NC(=O)Nc3ccc(F)cc3)cc2C(=O)N([C@H](C)CO)C[C@@H]1C	/	/	/	.	.
O=[N+]([O-])c1cccnc1S(=O)(=O)c1ccccc1	/	8.9µM	7.1µM	0.92µM	0.82µM
Cc1ccc2oc(=O)c3cc(C(=O)NCCCN4CC(C)CC(C)C4)sc3c2c1 (stereo not given)	.	.	.	?	?
COc1ccc(/C=C2\SC(=S)N(N3CCOCC3)C2=O)c(OC)c1	/	.	.	.	16µM
Cc1ccc(C)c(NC(=S)NC(NC(=O)Cc2cccc3ccccc23)C(Cl)(Cl)Cl)c1 (stereo not given)	.	?	?	8.2µM	6.5µM
Cc1oc(-c2cccc(Cl)c2)nc1CSc1nc2ncccc2[nH]1	.	/	/	?	20.6µM
CCCCCn1c(CNC(=O)c2ccccc2)nc2ccccc21	.	/	/	?	?
COC(=O)C1N[C@@H]([C@@H](NC(=O)COc2ccccc2)C(=O)NCc2ccccc2)SC1(C)C (stereo not given in full)	/	/	/	?	20µM!
CCn1c(COc2ccc(Cl)cc2)nnc1SCc1nc2ccccc2[nH]1	.	11µM	?	?	?
Cc1cnc(NC(=O)Cc2ccc(C)c(C)c2)s1	/	.	.	.	?
Cc1cccc(-c2nnc3n2N=C(c2ccccc2Br)CS3)c1	.	?	?	21µM	21µM
Cc1cccc(NC(=S)N2CCN(c3ccccn3)CC2)c1	.	?	?	.	?

Assay outcomes deposited in PubChem BioAssay by National Center for Advancing Translational Sciences (NCATS).
